In PubChem BioAssay (NCATS):
Inconclusive results are not listed. Calls of active or inactive are those of the source. The call rests on the fitted dose curve; in most records, active means well fitted curve in the direction sought with a large enough effect; inconclusive means small, poorly fitted or top-dose-only effect, or another doubt; inactive means no such curve, though single readings can be large; an effect the other way counts as inactive or inconclusive.

Experiments:
CRL-7250 = normal cell line; assay: Cytotoxic Profiling of Annotated Libraries Using Quantitative High-Throughput Screening (AID 1296008); settings: Five cell lines viability, CellTiter-Glo ATP luminescence, 48-72 h; max response: active compounds read low; further: nearly all actives have a fitted effect of over 60% in size; on max response: on the % scale 0 is the no-effect control and ±100 the full control effect
Procedure, shortened: (§1)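 Cytotoxicity was measured as CellTiter-Glo ATP luminescence, read after 10 min at room temperature. Compound treatment of the cells lasted 48 or 72 hr at 37 degrees Celsius in a qHTS format.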

HEK293 = assay: as above; settings: Five cell lines viability, CellTiter-Glo ATP luminescence, 48-72 h; max response: active compounds read low
Procedure, shortened: as §1

HaCat [1] = assay: as above; settings: Five cell lines viability, CellTiter-Glo ATP luminescence, 48-72 h; max response: active compounds read low
Procedure, shortened: as §1

KB-3-1 = assay: as above; settings: Five cell lines viability, CellTiter-Glo ATP luminescence, 48-72 h; max response: active compounds read low
Procedure, shortened: as §1

NIH3T3 [2] = assay: as above; settings: Five cell lines viability, CellTiter-Glo ATP luminescence, 48-72 h; max response: active compounds read low
Procedure, shortened: as §1

HACAT [3] = assay: qHTS assay to identify novel small-molecules to repurpose for Merkel cell carcinoma treatment (AID 1296009); settings: MCC and control cell lines, CellTiter-Glo viability, 72 h; at 44.8 µM (top of the series) unless noted; further: nearly all actives have a fitted effect of over 60% in size
Procedure, shortened: (§2)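 72 hr, 37 degree celsius; NPC 8-pt / MIPE 11-pt dose response; compound pinned in DMSO; CellTiter-Glo, 10 min RT, luminescence; normalized to no-cell and DMSO controls.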

NIH3T3 [4] = assay: as above; settings: MCC and control cell lines, CellTiter-Glo viability, 72 h; at 44.8 µM (top of the series) unless noted
Procedure, shortened: as §2

C33A = assay: Primary qHTS to identify gynecologic anti-cancer compounds using libraries of approved drugs and bioactive compounds (AID 1345084); settings: Gynecologic cancer cell panel viability, ATPlite luminescence, 48 h; series mostly up to 57.5 µM; further: on the % scale 0 is the no-effect control and ±100 the full control effect; nearly all actives have a fitted effect of over 55% in size
Procedure, shortened: (§3)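 48 h compound exposure at 37 C, 5% CO2; five-point qHTS. ATPlite luminescence readout of cell ATP.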

CAOV3 = assay: as above; settings: Gynecologic cancer cell panel viability, ATPlite luminescence, 48 h; series mostly up to 57.5 µM
Procedure, shortened: as §3

CASKI = assay: as above; settings: Gynecologic cancer cell panel viability, ATPlite luminescence, 48 h; series mostly up to 57.5 µM
Procedure, shortened: as §3

Es-2 = assay: as above; settings: Gynecologic cancer cell panel viability, ATPlite luminescence, 48 h; series mostly up to 57.5 µM
Procedure, shortened: as §3

HeLa = assay: as above; settings: Gynecologic cancer cell panel viability, ATPlite luminescence, 48 h; series mostly up to 57.5 µM
Procedure, shortened: as §3

Hek293T = assay: as above; settings: Gynecologic cancer cell panel viability, ATPlite luminescence, 48 h, control line for the selectivity index; series mostly up to 57.5 µM
Procedure, shortened: as §3

JEG-3 = assay: as above; settings: Gynecologic cancer cell panel viability, ATPlite luminescence, 48 h; series mostly up to 57.5 µM
Procedure, shortened: as §3

OV90 = assay: as above; settings: Gynecologic cancer cell panel viability, ATPlite luminescence, 48 h; series mostly up to 57.5 µM
Procedure, shortened: as §3

PA-1 = assay: as above; settings: Gynecologic cancer cell panel viability, ATPlite luminescence, 48 h; series mostly up to 57.5 µM
Procedure, shortened: as §3

OC[C@@]1(O)CO[C@@H](OC[C@H]2O[C@@H](OCc3ccccc3)[C@H](O)[C@@H](O)[C@@H]2O)[C@@H]1O
inactive: max response (CRL-7250) 1.98% | max response (HEK293) 2.46% | outcome (HaCat [1]) | outcome (KB-3-1) | outcome (NIH3T3 [2]) | outcome (HACAT [3]) inactive [at 17.4 µM] | outcome (NIH3T3 [4]) inactive [at 17.4 µM] | Potency (C33A) | Potency (CAOV3) | outcome (CASKI) | Potency (Es-2) | Potency (HeLa) | Potency (Hek293T) | Potency (JEG-3) | Potency (OV90) | Potency (PA-1)

CC(C)=CCC[C@](C)(O[C@@H]1O[C@H](CO[C@@H]2OC[C@H](O)[C@H](O)[C@H]2O)[C@@H](O)[C@H](O)[C@H]1O)[C@H]1CC[C@]2(C)[C@@H]1[C@H](O)C[C@@H]1[C@@]3(C)CC[C@H](O[C@@H]4O[C@H](CO)[C@@H](O)[C@H](O)[C@H]4O[C@@H]4O[C@H](CO)[C@@H](O)[C@H](O)[C@H]4O)C(C)(C)[C@@H]3CC[C@]12C
inactive: outcome (CRL-7250) | max response (HEK293) 3.96% | outcome (HaCat [1]) | max response (KB-3-1) 1.14% | outcome (NIH3T3 [2]) | outcome (HACAT [3]) inactive [at 17.4 µM] | outcome (NIH3T3 [4]) inactive [at 17.4 µM] | Potency (C33A) | Potency (CAOV3) | outcome (CASKI) | Potency (Es-2) | Potency (HeLa) | Potency (Hek293T) | Potency (JEG-3) | Potency (OV90) | Potency (PA-1)

Fc1ccc(-c2c3cccc(C(F)(F)F)c3nn2Cc2ccc(F)cc2Cl)cc1
inactive: max response (CRL-7250) -3.03% | max response (HEK293) 0.746% | outcome (HaCat [1]) | max response (KB-3-1) -3.04% | outcome (NIH3T3 [2]) | outcome (HACAT [3]) | outcome (NIH3T3 [4]) | Potency (C33A) | Potency (CAOV3) | outcome (CASKI) | Potency (Es-2) | Potency (HeLa) | Potency (Hek293T) | Potency (JEG-3) | Potency (OV90) | Potency (PA-1)

C=C(COC(=O)CC(C)C)C1Cc2cc(C(C)=O)ccc2O1 (stereo not given)
inactive: outcome (CRL-7250) | max response (HEK293) -2.29% | outcome (HaCat [1]) | max response (KB-3-1) 4.45% | outcome (NIH3T3 [2]) | outcome (HACAT [3]) | outcome (NIH3T3 [4]) | Potency (C33A) | Potency (CAOV3) | outcome (CASKI) | Potency (Es-2) | Potency (HeLa) | Potency (Hek293T) | Potency (JEG-3) | Potency (OV90) | Potency (PA-1)

COc1cc(CC2COC(c3ccc(OC4OC(CO)C(O)C(O)C4O)c(OC)c3)C2CO)ccc1O (stereo not given)
inactive: outcome (CRL-7250) | max response (HEK293) 0.464% | outcome (HaCat [1]) | outcome (KB-3-1) | outcome (NIH3T3 [2]) | outcome (HACAT [3]) inactive [at 17.4 µM] | outcome (NIH3T3 [4]) inactive [at 17.4 µM] | Potency (C33A) | Potency (CAOV3) | outcome (CASKI) | Potency (Es-2) | Potency (HeLa) | Potency (Hek293T) | Potency (JEG-3) | Potency (OV90) | Potency (PA-1)

CC(=O)OC(C)(C)/C=C/C(=O)[C@](C)(O)C1[C@H](O)C[C@@]2(C)[C@@H]3CC=C4[C@@H](C[C@H](O[C@@H]5O[C@H](CO)[C@@H](O)[C@H](O)[C@H]5O)C(=O)C4(C)C)[C@]3(C)C(=O)C[C@]12C (stereo not given in full)
inactive: outcome (CRL-7250) | max response (HEK293) -17.8% | outcome (HaCat [1]) | max response (KB-3-1) 1.94% | outcome (NIH3T3 [2]) | outcome (HACAT [3]) inactive [at 17.4 µM] | outcome (NIH3T3 [4]) inactive [at 17.4 µM] | Potency (C33A) | Potency (CAOV3) | outcome (CASKI) | Potency (Es-2) | Potency (HeLa) | Potency (Hek293T) | Potency (JEG-3) | Potency (OV90) | Potency (PA-1)

COc1cc(O)cc(C)c1C(=O)O[C@H]1[C@@H](O)[C@@H](n2ccc(=O)[nH]c2=O)O[C@@H]1CO
inactive: max response (CRL-7250) -0.148% | max response (HEK293) -4.61% | outcome (HaCat [1]) | max response (KB-3-1) -0.769% | outcome (NIH3T3 [2]) | outcome (HACAT [3]) inactive [at 17.4 µM] | outcome (NIH3T3 [4]) inactive [at 17.4 µM] | Potency (C33A) | Potency (CAOV3) | outcome (CASKI) | Potency (Es-2) | Potency (HeLa) | Potency (Hek293T) | Potency (JEG-3) | Potency (OV90) | Potency (PA-1)

CC1(C)CC[C@]2(C(=O)O[C@@H]3O[C@H](CO)[C@@H](O)[C@H](O)[C@H]3O)CC[C@]3(C)C(=CCC4[C@@]5(C)C[C@@H](O)[C@H](O)[C@@](C)(CO)C5[C@H](O)C[C@]43C)C2C1 (stereo not given in full)
inactive: max response (CRL-7250) -10.1% | max response (HEK293) -14.5% | outcome (HaCat [1]) | max response (KB-3-1) -2.95% | outcome (NIH3T3 [2]) | outcome (HACAT [3]) inactive [at 17.4 µM] | outcome (NIH3T3 [4]) inactive [at 17.4 µM] | Potency (C33A) | Potency (CAOV3) | outcome (CASKI) | Potency (Es-2) | Potency (HeLa) | Potency (Hek293T) | Potency (JEG-3) | Potency (OV90) | Potency (PA-1)

COc1ccc(OC2OC(CO[C@@H]3O[C@@H](C)[C@H](O)[C@@H](O)[C@H]3O)C(O)C(O)C2O)cc1OC (stereo not given in full)
inactive: max response (CRL-7250) 3.33% | max response (HEK293) -0.0887% | outcome (HaCat [1]) | max response (KB-3-1) 5.53% | outcome (NIH3T3 [2]) | outcome (HACAT [3]) inactive [at 17.4 µM] | outcome (NIH3T3 [4]) inactive [at 17.4 µM] | Potency (C33A) | Potency (CAOV3) | outcome (CASKI) | Potency (Es-2) | Potency (HeLa) | Potency (Hek293T) | Potency (JEG-3) | Potency (OV90) | Potency (PA-1)

C=C1CC/C=C(/CO)C(=O)C[C@@H]2[C@@H]1C[C@@]2(C)COC(C)=O
inactive: outcome (CRL-7250) | max response (HEK293) -4.3% | outcome (HaCat [1]) | max response (KB-3-1) 5.17% | outcome (NIH3T3 [2]) | outcome (HACAT [3]) | outcome (NIH3T3 [4]) | Potency (C33A) | Potency (CAOV3) | outcome (CASKI) | Potency (Es-2) | Potency (HeLa) | Potency (Hek293T) | Potency (JEG-3) | Potency (OV90) | Potency (PA-1)
